The sample as a whole holds a higher share of hits than the screen did.
TDP1 cell noCPT = qHTS for Inhibitors of human tyrosyl-DNA phosphodiesterase 1 (TDP1): qHTS in cells in absence of CPT; DT40 Tdp1-/- hTDP1 cells, no CPT, ATP luminescence, 48 h; Potency, µM (series often up to 46.2 µM), inactives show at the highest dose activity change, negative = growth inhibition, most hits filed as inhibitors; 420,000 tested, 15% active; AID 686978, 2013; further: potency means the concentration at half of the fitted maximal effect; nearly all actives have a fitted effect of over 55% in size
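Chicken DT40 Tdp1-/- cells complemented with human TDP1, screened without camptothecin (DMSO vehicle only), 400 cells/well. Compounds pin-transferred, cells incubated at 37 °C for at least 48 hr. Growth read as ATP-dependent luminescence (CellTiter-Glo, 30 min at RT).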
IL1B secr inh = inhibitors of inflammasome signaling (IL-1 beta secretion); THP-1 LPS/ATP IL-1B secretion, AlphaLISA, 16 h; hits give low values; activity change, % at 57.5 µM; 360,000 tested, 4.7% active; in the data active means activity change below about -50%; inconclusive means mostly about -30% to -49%
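THP-1 cells pretreated 1 hr with compounds (up to 57.5 uM final), then stimulated with LPS (250 ng/mL final) plus ATP (1.25 mM final); secreted IL-1B measured by AlphaLISA after 16 hr, decreased signal indicating inhibition.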
HT1080NT lethal = kills 2HG-producing HT-1080-NT fibrosarcoma cells; HT-1080-NT fibrosarcoma viability, CellTiter-Glo ATP luminescence, 48 h; Potency, µM (doses to about 46.1 µM), inactives show at the highest dose activity, negative = less viability, hits mostly cytotoxic; 360,000 tested, 1.6% active;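 further: NT is the 2HG producing partner of a matched IDH1 knockdown line; potency means the concentration at half of the fitted maximal effect; 0% = DMSO-treated cells and -100% = media-only wells without cells; nearly all actives have a fitted effect of over 55% in size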
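750 cells/well, RPMI + 5% FBS; 2 h settle, compound pin-transfer, 48 h at 37 degrees C. CellTiter-Glo 10 min RT, luminescence. Normalized to DMSO and media-only wells.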
ALOX12 inh = inhibitors of human 12S-lipoxygenase ALOX12; AID 1671190; P18054; Potency, µM (titrated, usually from 108 µM), for the others: at the top dose activity change, negative = inhibition, most hits filed as inhibitors; 580,000 tested, 1.1% active; purified 12hLO, xylenol orange hydroperoxide absorbance; further: potency means the concentration at half of the fitted maximal effect
Target sequence (P18054 whole entry, looked up): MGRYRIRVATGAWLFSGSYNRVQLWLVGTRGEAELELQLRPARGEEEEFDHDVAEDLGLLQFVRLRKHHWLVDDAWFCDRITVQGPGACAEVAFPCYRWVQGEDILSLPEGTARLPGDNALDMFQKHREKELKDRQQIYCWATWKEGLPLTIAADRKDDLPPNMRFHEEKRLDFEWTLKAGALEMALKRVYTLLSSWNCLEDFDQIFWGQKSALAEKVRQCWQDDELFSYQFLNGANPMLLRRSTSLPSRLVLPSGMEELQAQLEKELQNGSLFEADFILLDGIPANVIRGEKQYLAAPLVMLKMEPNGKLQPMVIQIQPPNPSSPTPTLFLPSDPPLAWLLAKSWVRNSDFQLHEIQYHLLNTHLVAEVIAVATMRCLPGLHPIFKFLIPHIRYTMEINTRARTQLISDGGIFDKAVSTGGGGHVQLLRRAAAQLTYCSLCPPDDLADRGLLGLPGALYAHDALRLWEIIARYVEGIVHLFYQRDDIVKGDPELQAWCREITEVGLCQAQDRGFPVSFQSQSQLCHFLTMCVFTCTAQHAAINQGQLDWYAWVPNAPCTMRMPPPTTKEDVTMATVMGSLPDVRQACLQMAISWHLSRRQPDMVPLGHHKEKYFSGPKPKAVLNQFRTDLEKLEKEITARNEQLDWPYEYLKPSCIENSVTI
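Purified human 12hLO at 150 nM in 25 mM Hepes, 0.01% Triton X-100, pH 7.0, preincubated 15 min at room temperature with compound. Reaction started with 40 uM arachidonic acid, 30 min at room temperature. Hydroperoxide measured by Fe-xylenol orange, 573/405 nm absorbance ratio.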
HT1080 IDH1KD tx = kills HT-1080 cells with IDH1 knockdown. Potency, µM (highest dose often 46.1 µM), for inactives: at the highest dose activity, negative = toxicity, most hits filed as cytotoxic. 360,000 tested, 2% active. AID 686971. HT-1080 IDH1 knockdown viability, ATP luminescence, 48 h;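 further: potency means the concentration at half of the fitted maximal effect; 0% = DMSO wells and -100% = cell-free medium wells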
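Cytotoxicity counter-line: IDH1KD HT-1080, 48 h, CellTiter-Glo. Curves classed by r2, magnitude and activity.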
DT40 TDP1 CPT = growth inhibition of DT40 Tdp1-/-;hTDP1 cells with camptothecin (screen for TDP1 inhibitors); 420,000 tested, 12% active; AID 686979; Potency, µM (doses to about 46.2 µM), for the others: at the highest dose activity change, negative = growth inhibition, hits mostly inhibitors; chicken DT40 Tdp1-/-;hTDP1 cells + 20 nM CPT, ATP luminescence, 48 h; further: potency means the concentration at half of the fitted maximal effect; nearly all actives have a fitted effect of over 55% in size
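Chicken DT40 Tdp1-/- cells complemented with human TDP1, 400 cells/well, exposed to compounds plus 20 nM camptothecin for at least 48 h at 37 C; viability read as ATP content by CellTiter-Glo luminescence.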
Starred values were filed as active, the others as inactive; ? = inconclusive; . = no result shown; ! = repeats disagree; [ ] = remark or other dose. Unless noted, the call rests on the fitted dose curve; in most records, active means well fitted curve in the direction sought with a large enough effect; inconclusive means small, poorly fitted or top-dose-only effect, or another doubt; inactive means no such curve, though single readings can be large; an effect the other way counts as inactive or inconclusive. Unless noted, on the % scale 0 is the no-effect control and ±100 the full control effect.

SMILES | TDP1 cell noCPT | IL1B secr inh | HT1080NT lethal | ALOX12 inh | HT1080 IDH1KD tx | DT40 TDP1 CPT
Cc1ccccc1CSc1nc2cccnc2n1Cc1ccc(C(=O)NCCc2cccs2)cc1 | 16.4µM* | . | . | -17.0% | . | 13µM*
c1ccc2c(c1)NC1(CCCCC1)n1c-2nc2ccccc21 | -16.5% | -0.1 | -20.7% | -15.4% | ? | -9.8%
Cc1ccc(OCC(=O)Nc2ccccc2C(=O)OCc2cc(=O)n3nc(C4CC4)sc3n2)cc1 | 10.3µM* | . | . | -6.4% | . | 7.31µM*
CCn1nc(NC(=O)c2ccncc2)c2cc3cc(C)ccc3nc21 | 23.1µM* | ? | -7.0% | 0.0% | -0.2% | ?
C=CCNC(=O)c1c[nH]c2cccnc12 | . | . | . | 41.0%[176 µM] | . | .
CCOc1cc(NC(=S)NCC2CCCO2)c(OCC)cc1NC(=O)c1ccccc1F (stereo not drawn) | 23.1µM* | -22.2 | -5.3% | 39.8µM* | -2.0% | ?
O=C(c1ccc(F)c(Cl)c1)N1CCC2(CC1)CN(c1ccccc1)C2=O | . | . | . | 39.2% | . | .
Cc1ccccc1N/N=C1\CCCNC1=O | -7.8% | -53.8* | -3.9% | 4.47µM* | 2.2% | -20.6%
CC(C)Oc1nc2ccccc2nc1N1CCC(C(=O)NCc2ccccc2Cl)CC1 | . | . | . | -32.2% | . | .
COC(=O)[C@@]12C[C@@H](CC(=O)N3CCN(C(=O)C4CC4)CC3)C(=O)N(Cc3cccc4ccccc34)C1=CCC(C)(C)C2 | 20.6µM* | -11.9 | ? | ? | ? | ?
CC(=O)N(C1CC1)C1CCOC2(CCN(C(=O)c3n[nH]c4ccccc34)CC2)C1 (stereo not drawn) | . | . | . | 2.8% | . | .
CC(C)(C)c1ccc(C(=O)NNc2ncccc2-n2cccc2)cc1 | 13µM* | -4.7 | -5.4% | 142.1% | -0.6% | 13µM*
N#Cc1ccc(C2Nc3ccccc3C3OCCCC23)cc1 (stereo not drawn) | . | . | . | 19.4% | . | .
C=C1C=C(C(F)F)n2ncc(C(=O)NCc3ccccc3OC)c2N1 | ? | . | . | . | . | 10µM*
CC(O)c1nc2ccccc2n1CCCc1ccccc1 (stereo not drawn) | -24.8% | -7.6 | -24.2% | 7.6% | -3.9% | 18.4µM*
CCc1nnc(NC(=O)CSc2nnc(-c3ccccc3O)n2-c2ccc(C)cc2C)s1 | 23.1µM* | 51.3 | 4.61µM* | 0.0% | ? | ?
COc1ccc(OCCSc2nnc(CCNC(=O)c3ccc(Cl)c(Cl)c3)n2C)cc1 | ? | -1.4 | -17.8% | 20.4% | -29.6% | 25.1µM*
CCOC(=O)c1c(C)[nH]c(C)c1C(=O)COC(=O)c1ccc(S(=O)(=O)N(CC)CC)cc1 | -15.8% | 6.6 | 0.3%[9.24 µM] | -22.2% | -25.4% | -20.2%
COc1ccc(C(C)(NC(C)=O)c2nc(-c3ccncc3)cs2)cc1 (stereo not drawn) | -7.4% | 16.1 | 6.8% | 4.9% | 21.6% | -8.3%
COc1ccc(N2CCN(C(=O)Nc3cccc(C(F)(F)F)c3)CC2)cc1 | 18.4µM* | -14.3 | -6.6% | ? | ? | ?
CCOCc1nc(C2CCCN(C(=O)c3ccco3)C2)no1 (stereo not drawn) | . | . | . | 24.7% | . | .
O=C(NCc1ccco1)C1Cc2ccccc2CN1S(=O)(=O)c1ccccc1F (stereo not drawn) | ? | ? | 11.1% | ? | 5.6% | 18.4µM*
COC[C@H]1NC(=O)CC[C@H]1C(=O)Nc1ccc2c(c1)OCCO2 | . | . | . | 41.0% | . | .
O=C(NN1C(=O)c2ccccc2NC1c1ccccn1)c1ccccc1 (stereo not drawn) | ? | 10.6 | 9.6% | 3.7% | 12.3% | 16.4µM*
Cc1cccc(OCC2(CNS(=O)(=O)c3ccc(Cl)cc3)C[C@@H](O)[C@@H](O)C2)n1 (stereo partly drawn) | . | . | . | 38.5%[176 µM] | . | .
SMILES | TDP1 cell noCPT | IL1B secr inh | HT1080NT lethal | ALOX12 inh | HT1080 IDH1KD tx | DT40 TDP1 CPT
CCCn1nc(NC(=O)c2ccco2)c2cc3ccccc3nc21 | 14.6µM* | -3.7 | -0.7% | -27.4% | 2.1% | 23.1µM*
CCCc1nc2ccccc2c(C(=O)OCC(=O)Nc2ccc(S(=O)(=O)N3CCOCC3)cc2)c1CC | 16.4µM* | -66.7* | ? | -6.6% | 10µM* | 16.4µM*
Cc1ccc(S(=O)(=O)c2c(COC(=O)c3ccc(Cl)cc3)c(-c3ccccc3)nn2C)cc1 | ? | -0.1 | 7.1% | 0.0% | 13.0% | 16.4µM*
CC(C)C(NC(=O)c1ccc([N+](=O)[O-])cc1)C(C)C | . | . | . | -23.6% | . | .
CCN(Cc1ccc2c(c1)OCO2)C(=O)c1nn(-c2ccccc2)c(=O)c2ccccc12 | . | . | . | 2.7% | . | .
Cc1ccc(C)n1-c1ccc(N2CCOCC2)c(Br)c1 | 14.6µM* | ? | ? | -7.7% | ? | 18.4µM*
COc1ccc(CNC(=O)c2ccc(C)cc2)cc1 | . | . | . | -13.1% | . | .
COc1ccccc1CCNC(=O)C(=O)NCC1OCCN1S(=O)(=O)c1ccc(C)cc1 (stereo not drawn) | ? | 19.9 | 4.2% | 1.6% | 1.3% | -22.6%
CCOC(=O)C[C@H]1c2cc(F)ccc2S(=O)(=O)N1Cc1ccc(OC)cc1 | ? | 39.0 | 13.6% | -6.5% | 6.5% | ?
C(=C\c1ccccc1)/CN1CCN(C(c2ccccc2)c2nnnn2-c2ccc3c(c2)OCCO3)CC1 (stereo not drawn) | ? | 0.0 | ? | ? | ? | ?
CC(C)c1ccc2c(c1)-c1ccccc1S(=O)(=O)N2CC(=O)NCc1cccnc1 | . | . | . | 9.2% | . | .
CC1=NS(=O)(=O)N(Cc2ccccc2)C=C1C(=O)OCc1noc(-c2ccc(C)c(C)c2)n1 | . | . | . | 12.6% | . | .
O=C(CSc1ccc2ccccc2n1)N/N=C/c1ccc(O)cc1 | ? | 56.4 | ? | 11.3% | ? | ?
CC(C)C[C@H](NC(=O)c1nc[nH]c1C(=O)NCc1ccc(CNC(=O)OC(C)(C)C)cc1)C(=O)OCc1ccccc1 | 20.6µM* | -0.2 | -9.0% | 6.1% | -1.3% | ?
COC(=O)c1sc(S(=O)(=O)Nc2ccccc2Br)c(C(=O)OC)c1C | . | . | . | -4.4% | . | .
CC1=C(C(=O)N(C)C)CC(CC(=O)NC(c2ccccc2)c2ccccc2)C(=O)N1Cc1ccc(C(C)(C)C)cc1 (stereo not drawn) | 23.1µM* | -5.7 | ? | 0.0% | -24.5% | ?
COC(=O)c1ccc(C2C3=C(CC(C)(C)CC3=O)Nc3c2c(=O)n(C)c(=O)n3C)cc1 (stereo not drawn) | . | . | . | -4.7% | . | .
C[C@@H]1C(c2ccc(F)cc2)=NN(c2ccccc2)[C@H]1C(=O)N1CCOC1=O | -7.8% | -15.4 | -18.4% | -21.7% | -26.7% | 13.4%
COc1cccc(-c2noc(CC3CCN(C(=O)c4cccc(F)c4)CC3)n2)c1 | . | . | . | 34.8% | . | .
O=C(C1CCCC1)N1Cc2ccccc2CC2(CCCN(Cc3ccccc3)C2)C1 (stereo not drawn) | . | . | . | 5.0%[6.33 µM] | . | .
COCCNc1nc2cc(C(=O)N3CC[C@H]4CNC[C@H]43)ccc2n1C | . | . | . | 28.7% | . | .
COc1cc(-c2cc(OC)c3c(C)oc(C)c3c(=O)c2)ccc1OC(=O)c1cccc(C)c1 | 13µM* | . | . | ? | . | 23.1µM*

High-throughput results as filed in PubChem.
